Six1-Eya2 blk – inhibitors of human Six1/Eya2 interaction; Q15475+O00167; AlphaScreen GST-Six1/His-Eya2 binding, biochemical; hits give low values; activity change, % (test concentration not listed); hit rate 0.56% among 360,000; AID 651725; in the data active = activity change below about -65%; inconclusive = mostly about -30% to -63%; also: % is scaled to controls: 0 for no effect and ±100 for the full control effect
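GST-Six1 + His-Eya2 (5X stock: 250/500 nM); Tris pH 8.0, 300 mM NaCl, 0.05% BSA, 0.02% Tween 20; GSH donor/Ni acceptor beads; 1 h 37 °C dark; AlphaScreen readout.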
BAZ2B block – inhibitors of human BAZ2B bromodomain; hit rate 4.4% among 360,000; AlphaScreen BAZ2B-H3K14Ac peptide displacement; Potency, µM (top dose mostly 114 µM), inactives show at the highest dose activity change, negative = inhibition, most hits filed as inhibitors; AID 504333; Q9UIF8; also: potency is read from the fitted curve at half-maximal effect; % is scaled to controls: 0 for no effect and ±100 for the full control effect; nearly all actives have a fitted effect of over 60% in size
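Inhibition is scored as reduced AlphaScreen emission. The BAZ2B/b-H3(5-23)K14Ac complex (50 nM each) in PBS pH 7.4, 0.01% Tween-20 meets compound (up to 110 uM) for 30 min at RT before bead addition.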
HP1b chromo inh – HP1-beta chromodomain-methylated histone interaction inhibition; hit rate 0.56% among 390,000; Potency, µM (titrated, usually from 114 µM), for inactives: at the highest dose activity change, negative = inhibition, usual class: inhibitors; AlphaScreen HP1-beta / biotin-H3K9me3 peptide binding; also: potency is read from the fitted curve at half-maximal effect; nearly all actives have a fitted effect of over 70% in size
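Compound inhibition of the preformed complex between 50 nM HP1-beta and 50 nM biotinylated H3K9me3 peptide was read by AlphaScreen. Buffer was PBS pH 7.4 with 0.01% Tween-20. Incubations ran 30 min at room temperature, with 10 ug/mL donor/acceptor beads.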
G9a block – blocks human histone lysine methyltransferase G9a; G9a H3K9 monomethylation, AlphaScreen, 2 h; Potency, µM (series often up to 102 µM), without a hit: top-dose activity, negative = inhibition, most hits filed as inhibitors; hit rate 8.8% among 350,000; AID 504332; also: potency is read from the fitted curve at half-maximal effect; % is scaled to controls: 0 for no effect and ±100 for the full control effect; nearly all actives have a fitted effect of over 75% in size
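G9a (20 nM) preincubated 15 min RT with compounds, then 500 nM biotinylated H3K9 peptide and 20 uM SAM added; 2 h RT reaction. Monomethyl-H3K9 product detected by AlphaScreen with anti-H3K9me1 antibody, streptavidin donor and anti-rabbit IgG acceptor beads.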
CtBP-E1A inh – inhibitors of CtBP/E1A interaction | AlphaScreen GST-E1A/His-CtBP binding, 1536-well; hits give low values | activity change, % (concentration not given with the values) | hit rate 0.49% among 340,000; in the data active = activity change below about -65%; inconclusive = mostly about -30% to -63%; also: % is scaled to controls: 0 for no effect and ±100 for the full control effect
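AlphaScreen with 125 nM GST-E1A and 125 nM His-CtBP (5X stocks) in Tris pH 8.0, 300 mM NaCl, BSA, Tween 20, TCEP. Compounds preincubated 2 h at 37 deg C, then glutathione donor/nickel acceptor beads added for 1 h at 37 deg C in dark.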
JMJD2A Tudor – blocks the human JMJD2A Tudor domain. hit rate 4.4% among 390,000. O75164. Potency, µM (highest dose often 114 µM), for inactives: at the highest dose activity change, negative = inhibition, actives largely listed as inhibitors. AlphaScreen JMJD2A-Tudor / H3K4me3 peptide binding; also: potency is read from the fitted curve at half-maximal effect; % is scaled to controls: 0 for no effect and ±100 for the full control effect; nearly all actives have a fitted effect of over 50% in size
* = called active by the depositor; ? = inconclusive; nt = no result shown; [ ] = another dose, or the depositor's remark. Compounds with a hit are over-represented: about 10% of the library has one in this group of screens. Unless noted, calls follow the shape of the dose curve; as a rule, active = well fitted inhibition curve with a large enough effect; inconclusive = small, poorly fitted or top-dose-only effect; inactive = no such curve, though single readings can be large or run the other way.

SMILES	Six1-Eya2 blk	BAZ2B block	HP1b chromo inh	G9a block	CtBP-E1A inh	JMJD2A Tudor
CCN(CC)c1ccc(NC(=O)CSc2nnc(N)s2)cc1C	-3	-18%	39%	56µM*	-1	-19%
CCCSC1=C(C#N)C(c2cccs2)C(C(=O)Nc2ccccc2)=C(C)N1 (centres undefined)	4	-2%	82%	?	13	-8%
Nc1ccc(N2CCN(C(=O)c3cccs3)CC2)cc1	-30	?	-14%	1.4µM*	-27	-7%
COc1cc(OC)c(OC)cc1/C=N/NC(=O)c1cc(-c2cccn2C)n[nH]1	-2	-28%	28%	-43%[59 µM]	2	15%
COc1ccc(S(=O)(=O)Nc2cccc(-c3ccc4nncn4n3)c2)c(OC)c1	?	2%	?	11µM*	-18	3%
COc1ccc(OC)c(NC(=O)c2nc(S(=O)(=O)Cc3ccccc3)ncc2Cl)c1	11	-35%	-13%[57 µM]	35µM*	3	-18%
CCCCCCCN1N=C(C)C(C(=O)c2ccccc2)C1=O (centres undefined)	-12	?	5%	?	10	50µM*
N#CCCN1CCN(C(=S)c2ccc(-c3cccc(Cl)c3)o2)CC1	?	35µM*	?	8.9µM*	?	35µM*
COc1ccc(C(c2nnnn2CCc2ccccc2)N2CCN(C3CCCC3)CC2)cc1OC (centres undefined)	-1	?	50%	50µM*	-3	-4%
CCc1ccc2c(-c3cccc(Cl)c3)nc(=O)n(CC)c2n1	nt	nt	nt	-21%[59 µM]	nt	nt
COc1ccccc1NC(=O)N1CCN(C)CC1	1	50µM*	-29%	20µM*	12	40µM*
CCOC(=O)CN1C(=O)S/C(=C/c2ccc(OCc3ccc(C(=O)O)cc3)cc2)C1=O	12	50µM*	59%	14%[2.33 µM]	5	?
Cn1c2c(c(=O)n(C)c1=O)[C@@]1(C(=O)Nc3ccccc31)C(C#N)=C(N)O2	5	-6%	15%	45µM*	-5	-16%
CCC(COC)NC(=O)CCc1nnc(Cc2c[nH]c3ccccc23)o1 (centres undefined)	1	-4%	42%	?	8	5%
COc1ccc(N(CCC#N)C(=O)/C(C#N)=C\c2cccs2)cc1	-8	-31%	15%	?	7	-16%
C=CC(C)(C)c1c(O)c(CC=C(C)C)c(O)c2c(=O)c3ccc(O)c(O)c3oc12	-12	nt	-15%	nt	0	50µM*
Clc1ccccc1N/N=C/c1ccc2c(c1)OCO2	-2	-6%	-17%	8.9µM*	5	-11%
O/N=C\c1cccn1-c1nccs1	-1	-8%	8%	3%	-1	-8%
Cc1ccccc1-n1cc[nH]c1=S	-8	5%	16%	13µM*	0	10µM*
CCCc1ccc(C2Sc3ccccc3NC3=C2C(=O)c2ccccc23)cc1 (centres undefined)	nt	10µM*	?	7.9µM*	nt	16µM*
COc1ccc2c(c1)c1c(c(=O)n(-c3ccccc3)c(=O)n1CC(=O)NCCC1=CCCCC1)n2C	nt	-3%	20%	3%[59 µM]	nt	-6%
COc1ccc2[nH]c3nc(SCC(=O)NNC(=O)c4ccc(OC)c(OC)c4)nnc3c2c1	-4	4%[57.1 µM]	42%	?	10	-19%
O=C(OCC#CCSc1nnc(-c2cccc3ccccc23)s1)c1cccs1	nt	1%	nt	5%[12.7 µM]	nt	nt
Cc1cc(C(=O)OCC(=O)Nc2cc(S(=O)(=O)N(C)C)ccc2C)c2ccccc2n1	-17	-22%	4%	8%	3	-15%
O=S(=O)(c1ccc2c(c1)OCCO2)N1CCN(S(=O)(=O)c2cccc(Cl)c2F)CC1	nt	nt	nt	nt	nt	-15%
COc1cc(C2/C(=C(\O)c3ccc4c(c3)CC(C)O4)C(=O)C(=O)N2CC2CCCO2)cc(OC)c1OC (centres undefined)	6	?	20%	50µM*	0	-3%
Cc1ccc(C)c(CN2C(=O)C(=O)c3ccccc32)c1	nt	-3%	1%	?	nt	-18%
CCN(CC)c1ccc(NC(=O)c2ccc(Br)o2)c(C)c1	-18	40µM*	?	?	-24	56µM*
